TSHR antag: blocks TSH signaling through the human TSH receptor | 330,000 tested, 0.2% active | AID 504810 | TSHR-expressing cells, TSH-stimulated cAMP HTRF, 2 h; stronger effect = lower value | P16473 | activity change, negative = inhibition, % at 11.5 µM;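 active means activity change below a set negative limit, meaning inhibition stronger than a set level, cut at about -70% in these data; inconclusive means activity change between two set negative limits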; further: on the % scale 0 is the no-effect control and ±100 the full control effect
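TSHR-expressing cells were treated with compounds, then stimulated with TSH at EC80 (4nM final) for 2 hours at 37 deg C. Cellular cAMP was measured by HTRF competition between lysate cAMP and cAMP-d2 for a cryptate-labelled anti-cAMP antibody.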
N370S GC mod: N370S glucocerebrosidase modulation, Gaucher chaperone candidate; N370S GC spleen homogenate, 4MU-glucoside fluorescence; P04062; Potency, µM (doses to about 59.4 µM), for inactives: top-dose activity change, negative = inhibition, hits mostly inhibitors; 330,000 tested, 0.092% active; AID 2101;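 further: potency means the concentration at half of the fitted maximal effect; 0% = full enzyme activity and -100% = no enzyme basal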
TCR act: T cell receptor activation. Potency, µM (top dose mostly 9.22 µM), inactives show top-dose activation of IL-2 secretion, usual class: activators. primary human leukocytes, anti-CD3, IL-2 HTRF, 48 h. AID 504894. 330,000 tested, under 10 active; further: % of control where 0% means no effect
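Primary human leukocytes receive a-CD3 beads and test compound and are incubated 48 hr. Secreted IL-2 is then assayed by HTRF, measuring 665nm acceptor emission after 320nm excitation of the europium donor.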
p53 reactivation: restores transcriptional activity of mutant p53; H1299 p53-A138V BP100-luciferase reporter, luminescence, 24 h; Potency, µM (titrated, usually from 92.2 µM), for the others: top-dose activity change, positive = activation, most hits filed as activators; 320,000 tested, 0.063% active; AID 504706; further: potency means the concentration at half of the fitted maximal effect; % of control where 0% means no effect; nearly all actives have a fitted effect of over 45% in size
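H1299 (p53-null), stable ts p53-A138V + BP100-Luc; 1000 cells/well, Opti-MEM/10% FBS; cpd 4 pt, 1:5; 24 h, 37 deg C, 5% CO2; detection reagent 10 min RT; luminescence.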
BRCA1 expr up: increases BRCA1 expression | MCF7-BRCA1-FFLuc reporter, luminescence, 48 h; response scale: scaled: vehicle 0%, 10 µM genistein 100% | Potency, µM (titrated, usually from 46.1 µM), for inactives: at the highest dose activation, most hits filed as activators | 380,000 tested, 1.1% active | AID 624202; further: potency means the concentration at half of the fitted maximal effect; nearly all actives have a fitted effect of over 80% in size
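Compounds are tested at multiple concentrations on MCF7 BRCA1-luciferase reporter cells seeded at 2000 per well; after 48 h, a single luminescence end-point is taken and curves fitted to the normalized data.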
GLS inhibitor: inhibitors of human glutaminase (GLS); O94925; GLS enzymatic activity, qHTS titration; Potency, µM (top dose mostly 45.5 µM), for inactives: top-dose activity change, negative = inhibition, hits mostly inhibitors; 410,000 tested, 0.21% active; AID 624170; further: potency means the concentration at half of the fitted maximal effect; on the % scale 0 is the no-effect control and ±100 the full control effect
Target sequence (O94925 whole entry, looked up): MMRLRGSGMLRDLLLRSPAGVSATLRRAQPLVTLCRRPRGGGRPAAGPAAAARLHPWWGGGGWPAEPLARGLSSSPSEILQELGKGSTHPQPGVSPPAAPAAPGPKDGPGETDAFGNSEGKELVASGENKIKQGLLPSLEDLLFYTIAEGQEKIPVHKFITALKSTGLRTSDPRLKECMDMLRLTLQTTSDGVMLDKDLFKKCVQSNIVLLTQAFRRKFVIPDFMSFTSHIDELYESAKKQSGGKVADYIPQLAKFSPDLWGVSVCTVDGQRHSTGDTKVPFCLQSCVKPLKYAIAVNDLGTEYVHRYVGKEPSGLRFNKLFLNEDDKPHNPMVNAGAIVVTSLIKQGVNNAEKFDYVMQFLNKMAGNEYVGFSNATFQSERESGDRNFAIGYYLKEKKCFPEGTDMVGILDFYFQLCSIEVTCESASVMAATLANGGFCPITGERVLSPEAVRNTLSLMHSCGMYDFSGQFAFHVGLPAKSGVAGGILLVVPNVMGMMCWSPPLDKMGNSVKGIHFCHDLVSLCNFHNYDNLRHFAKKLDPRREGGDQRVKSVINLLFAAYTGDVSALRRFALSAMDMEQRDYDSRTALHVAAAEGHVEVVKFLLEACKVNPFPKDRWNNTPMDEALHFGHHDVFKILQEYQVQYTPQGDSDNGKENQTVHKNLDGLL
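Read-out is an Amplex red fluorescence increase coupled through glutamate oxidase and HRP, measured before and after 30 min room-temperature incubation. hKGA is in 45 mM KH2PO4 (pH 8.2) with 0.02% Tween-20; glutamine added as 1mM solution.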
Starred values were filed as active, the others as inactive; ? = inconclusive; . = not tested or not shown; ! = not active in a repeat; [ ] = dose if it differs, or a comment. The list is not random: actives were taken first. Their share in the collection is about 1.4%. Unless noted, the call rests on the fitted dose curve; in most records, active means well fitted curve in the direction sought with a large enough effect; inconclusive means small, poorly fitted or top-dose-only effect, or another doubt; inactive means no such curve, though single readings can be large; an effect the other way counts as inactive or inconclusive.

SMILES	TSHR antag	N370S GC mod	TCR act	p53 reactivation	BRCA1 expr up	GLS inhibitor
Cc1c(NC(=O)Nc2ccccc2Cl)c(=O)n(-c2ccccc2)n1C	-79.8*	1.0%	-2.8%	-2.4%	8.7%	9.0%
Cc1ccc(C(=O)O)cc1N1C(=O)c2cccc3c([N+](=O)[O-])ccc(c23)C1=O	-73.4*	2.9%	-8.5%	.	-45.7%	?
CC1CCCN(c2ccc(C(=O)NCc3ccccc3)cn2)C1 (stereo not drawn)	5.0	13.3%	3.5%	15.1%	6.31µM*	12.3%
COc1cccc(C(=O)Nc2ccc(F)c(F)c2F)c1	-9.8	19.2%	2.4%	10.5%	3.55µM*	13.7%
Cc1ccc(COc2ccc(C)nc2[N+](=O)[O-])cc1	10.3	16.1%	7.0%	?	4.47µM*	-1.8%
Cc1cccc(-n2nc([N+](=O)[O-])c(=NC3CCN(Cc4ccccc4)CC3)n2O)c1	13.8	-9.5%	1.7%	14.1µM*	-67.8%	-2.3%
CC1CC(C)CN(c2oc(-c3ccc(OCc4ccccc4Cl)cc3)nc2C#N)C1 (stereo not drawn)	.	.	.	.	16.9%	.
O=C(NCCN1CCOCC1)c1ccc(/C=C2\Sc3ccccc3N(Cc3ccccc3F)C2=O)cc1	3.6	1µM*	4.4%	-7.1%	-38.0%	-2.1%
Cc1ccc2oc(-c3ccccc3)nc2c1	4.3	-13.8%	-0.9%	?	?	-4.1%
C(=C\c1ccnc2ccccc12)/c1cccnc1	.	.	.	.	-12.6%	.
Cc1ccc(-n2ncc3c(=O)n(CC(=O)N(C)C)cnc32)cc1C	5.5	4.8%	-0.3%	28.5%	56.1%	-4.5%
O=c1[nH]cc(CCc2ccccc2)c2ncncc12	.	.	.	.	13.9%	.
Cc1ccc2nc(NCCN)c3ncc(C)n3c2c1	.	-4.5%	.	.	.	.
Cc1nc(NC(=O)c2cccnc2Cl)sc1C	.	.	-1.9%	.	3.16µM*	6.5%
COc1ccccc1N1CCN(S(=O)(=O)c2ccc(-c3ccno3)cc2OC)CC1	.	.	.	.	.	6.6%
Cc1nnc(SCc2cccc3ccccc23)s1	-9.7	-10.5%	-11.3%	1.8%	1.26µM*	-12.5%
Cc1occc1C(=O)NNC(=O)C1CCCC1	4.8	-0.8%	.	-4.4%	-2.7%	4.8%
CN(C)c1cc2c3ccccc3n(C)c2cc1N	.	.	-6.0%	.	-58.3%	11.2µM*
CN(C)c1ccc(N=Nc2cccc(F)c2)cc1	-11.2	-4.1%	0.3%	?	1.58µM*	-11.6%
C#CCOCCOCCOCCNc1nc(N2CCN(C(=O)CCCCCCCCCCNC(=O)[C@H](CCCCN)n3cc(C)nn3)CC2)nc(N2CCN(C(=O)CCCCCCCCCCNC(=O)[C@@H]([C@H](C)CC)n3cc(CCCCCN)nn3)CC2)n1	4.3	17.8µM*	.	-29.8%	.	.
N#CC(C#N)=C1C=CC=CN1/C(=C\c1ccco1)C(=O)c1ccc(Br)cc1	-91.4*	1.1%	2.3%[46.1 µM]	-31.1%	-95.3%	2.5%
Cc1cc(Sc2ccc(Cl)cc2)nc2ccccc12	.	.	.	.	.	-1.2%
CN(C)c1ccc(/C=C/c2ccnc3c(N)cccc23)cc1	.	.	.	.	9.3%	.
O=C1NN(c2ccccc2)C(=O)/C1=C/c1ccc(-c2ccc(C(=O)O)cc2)o1	-9.9	3.9%	0.7%	5.3%	30.9%	11.2µM*
COc1ccccc1C(=O)COC(=O)c1ccc(N(C)C)cc1	1.8	?	-20.6%	?	3.98µM*	0.1%
N#Cc1cc([N+](=O)[O-])c2sc(C(N)=O)[n+]([O-])c2c1	-22.0	.	.	.	.	.
Cc1nc2ccc3nc(NC(=O)c4ccc5c(c4)OCCO5)sc3c2s1	7.4	2.2%	8.7%	3.0%	8.91µM*!	1.2%
Cc1occc1C(=O)NC1CCCCCCC1	0.1	-8.2%	0.1%[46.1 µM]	?	14.1µM*	-7.1%
